Screens from PubChem.
Compounds with a hit are over-represented: about 10% of the library has one in this group of screens.
SW480 rerep: A quantitative high throughput screen for small molecules that induce DNA re-replication in SW480 colon adenocarcinoma cells; SW480 DNA re-replication, Hoechst DNA content imaging, 48 h; Potency, µM (doses to about 46.1 µM), without a hit: at the highest dose re-replication activation, actives largely listed as activators; 1.8% of 340,000 active; AID 624297, 2012; also: % of control where 0% means no effect; nearly all actives have a fitted effect of over 55% in size
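Hoechst fluorescence of nuclei (405 nm excitation, 500-530 nm emission) measured by plate-scanning imager after 48 hr compound exposure at 37 C; re-replication scored as increased number of nuclei with elevated intensity.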
KB-3-1 tox: qHTS assay for MDR1-selective chemotherapeutics: Primary screen using the parental adenocarcinoma cell KB-3-1; KB-3-1 viability, CellTiter-Glo ATP luminescence, 72 h; Potency, µM (series often up to 46.1 µM), actives largely listed as cytotoxic; 1.4% of 400,000 active; AID 1347075, 2019; also: % is scaled to controls: 0 for no effect and ±100 for the full control effect; nearly all actives have a fitted effect of over 60% in size
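Multi-concentration cytotoxicity screen in KB-3-1 cells grown in DMEM lacking phenol red with 10% FBS. After 72 h at 37 °C with compound, ATP-dependent luminescence was recorded.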
RORgamma inh: qHTS for inhibitors of ROR gamma transcriptional activity; AID 2551, 2010; 5.4% of 310,000 active; Nuclear receptor ROR-gamma (Mus musculus), P51450; Potency, µM (highest dose often 53.6 µM), inactives show at the top dose activity change, negative = inhibition, usual class: inhibitors; Drosophila S2 Gal4-RORgamma UAS-luciferase reporter, 20 h; also: % is scaled to controls: 0 for no effect and ±100 for the full control effect; nearly all actives have a fitted effect of over 60% in size
Target sequence (P51450 whole entry, looked up, the tested form may be a part): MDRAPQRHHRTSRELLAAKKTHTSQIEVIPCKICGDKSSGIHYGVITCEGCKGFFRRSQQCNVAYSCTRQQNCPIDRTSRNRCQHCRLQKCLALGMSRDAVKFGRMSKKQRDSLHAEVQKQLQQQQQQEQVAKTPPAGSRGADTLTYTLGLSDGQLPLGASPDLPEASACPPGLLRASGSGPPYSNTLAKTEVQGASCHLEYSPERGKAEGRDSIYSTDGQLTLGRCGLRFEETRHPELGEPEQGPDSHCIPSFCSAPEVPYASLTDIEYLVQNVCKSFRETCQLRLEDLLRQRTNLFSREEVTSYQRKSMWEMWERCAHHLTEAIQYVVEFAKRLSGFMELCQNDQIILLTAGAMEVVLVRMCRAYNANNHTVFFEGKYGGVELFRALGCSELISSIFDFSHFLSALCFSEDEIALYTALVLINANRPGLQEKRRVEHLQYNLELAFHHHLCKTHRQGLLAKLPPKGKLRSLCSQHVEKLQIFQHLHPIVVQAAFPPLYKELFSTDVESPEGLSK
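Schneider cells (Drosophila), stable Gal4 DBD–ROR gamma + UAS-luc; 1 hr cmpd preincubation; Cu2+ induction 700 uM final; 20 hr ambient; luminescence.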
MCF10A rerep: A quantitative high throughput screen for small molecules that induce DNA re-replication in MCF 10a normal breast cells | MCF 10A DNA re-replication, Hoechst nuclear intensity, 48 h | Potency, µM (doses to about 46.1 µM), without a hit: at the highest dose activity, positive = re-replication, hits mostly activators | 2.9% of 350,000 active; also: % of control where 0% means no effect; nearly all actives have a fitted effect of over 50% in size
KB-V1 MDR tox: qHTS assay for MDR1-selective chemotherapeutics: Primary screen using the drug-selected MDR subline cells KB-V1. KB-V1 MDR cells viability, CellTiter-Glo, 72 h. Potency, µM (titrated, usually from 46.1 µM), usual class: cytotoxic. 3.4% of 400,000 active. AID 1347076, 2019; also: % is scaled to controls: 0 for no effect and ±100 for the full control effect; nearly all actives have a fitted effect of over 60% in size
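KB-V1 cells (P-gp-expressing MDR subline of KB-3-1) in phenol-red-free DMEM with 10% FBS were exposed to library compounds over a concentration series for 72 h at 37 degrees C. Viability read by CellTiter-Glo luminescence; concentration-effect curves fitted after normalization.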
Gal4-VP16 FLuc: VP16 counterscreen qHTS for inhibitors of ROR gamma transcriptional activity; Drosophila S2 Gal4-VP16 UAS-luciferase, luminescence, 20 h; Potency, µM (series often up to 53.6 µM), for inactives: at the top dose activity, negative = inhibition, most hits filed as inhibitors; 3.5% of 310,000 active; AID 2546, 2010;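 also: Gal4-VP16 expression switched on by copper sulfate through the metallothionein promoter; % is scaled to controls: 0 for no effect and ±100 for the full control effect; nearly all actives have a fitted effect of over 50% in size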
The depositor's hits bear a star; i = inactive; ? = inconclusive; . = not tested or not shown; ! = not confirmed by another sample; [ ] = dose if it differs, or a comment. Calls follow the shape of the dose curve; as a rule, active = well fitted curve in the direction sought with a large enough effect; inconclusive = small, poorly fitted or top-dose-only effect, or another doubt; inactive = no such curve, though single readings can be large; an effect the other way counts as inactive or inconclusive. Potency is read from the fitted curve at half-maximal effect.

SMILES | SW480 rerep | KB-3-1 tox | RORgamma inh | MCF10A rerep | KB-V1 MDR tox | Gal4-VP16 FLuc
Cc1ccc(-c2c(C(=O)N3CCN(c4cc(Cl)ccc4C)CC3)oc(=O)c3ccccc23)cc1 | . | i | . | . | i | .
CCCCNc1nccnc1-c1cccc(C=O)c1 | . | i | . | . | i | .
CSCC[C@H](NC(=O)[C@H](CC(C)C)NC(=O)CNC(=O)[C@H](Cc1ccccc1)N(C)C(=O)[C@H](Cc1ccccc1)NC(=O)[C@H](CC(=O)O)NC(=O)[C@@H](N)CC(=O)O)C(N)=O | . | . | 11% | . | . | 1%
O=C1CCCC2=C1C1(CCCC1)N=C(Nc1nc3cc(Cl)ccc3o1)N2 | . | i | . | . | ? | .
CC(C)(C)c1ccc(C(=O)Nc2ccc(C(=O)N3CCOCC3)cc2)cc1 | -6% | . | 2% | -2% | . | -7%
Cc1cc(C(=O)N/N=C/c2cc([N+](=O)[O-])ccc2O)c2ccccc2n1 | 16µM* | i | 2.8µM* | 13% | ? | 4.5µM*
COc1ccc(C(=O)Nc2ccc(N3CCN(C(=O)c4cccs4)CC3)cc2)cc1Br | ? | i | 8% | 18µM* | i | -1%
CN(NC(=O)c1ccc(Cl)cc1)c1nc(-c2ccccc2)nnc1C(F)(F)F | -2% | ? | 18% | ? | 15µM* | -9%
CCOC(=O)Cc1c(-c2cccc(Br)c2)nc2c3ccccc3ccn12 | . | i | . | . | i | .
Cc1nc(-c2ccccc2)sc1CCNS(=O)(=O)c1ccc(Br)cc1 | . | ? | . | . | 21µM* | .
Cc1ccc(NC(=O)Cc2ccc(Cl)c(Cl)c2)cc1S(=O)(=O)N(C)C | ? | 23µM* | ? | ? | 2.6µM* | -9%
N#CC1=C(N)Oc2cc(O)c(C=Nc3ccccc3)cc2C1c1ccccc1 (centres undefined) | 26% | i | -9% | 4.1µM* | i | ?
CCOc1ccc(C(=O)c2oc3ccccc3c2NC(=O)c2cc(=O)c3ccc(C)cc3o2)cc1 | . | i | . | . | i | .
COc1ccc(C2CC(=O)N3CN(Cc4ccco4)CSC3=C2C#N)cc1 (centres undefined) | ? | i | -10% | -2% | i | 3%
CC(C)(C)c1cn(-c2ccc(Cl)cc2)c(=S)[nH]1 | 3% | i | 4.5µM* | 6% | i | 5.6µM*
COc1ccc(-c2ccc(-c3nc4ccc(C)cn4c3NC3CCCCC3)cc2OC)cc1 | ? | ? | . | ? | 16µM*! | .
CCOC(=O)Cc1csc(N/N=C/c2ccc(C(F)(F)F)cc2)n1 | -1% | i | 0.71µM* | -5% | i | ?
CN(C)CCC(=O)c1ccc2c(c1)OCO2 | ? | ? | 2.2µM* | 7.3µM* | i | 6.3µM*
CC(C)OC(=O)CC1C(=O)NCCN1C(=S)NC(=O)c1cccs1 (centres undefined) | -8% | i | 2.5µM* | -6% | i | 11µM*
FC(F)(F)c1cccc(-c2nnc3ccc(C(F)(F)F)cn23)c1 | -17% | i | 10µM* | 1% | i | -4%
CC(C)(C)OC(=O)N1CCC(c2nnc(SCc3cccc(Cl)c3)o2)CC1 | . | i | . | . | 18µM* | .
O=C(Nc1nccs1)c1cccc(N2C(=O)c3cccc4c([N+](=O)[O-])ccc(c34)C2=O)c1 | 7.3µM* | ? | 7.1µM* | 3.7µM* | ? | 7.1µM*
Cc1cc(C)cc(NS(=O)(=O)c2ccc(NC(=S)NC(=O)c3ccc(Br)o3)cc2)c1 | 4% | ? | 3.5µM* | -6% | 18µM* | 7.9µM*
Cn1c(OCc2cccnc2)nc2c1c(=O)n(Cc1ccc(F)cc1)c(=O)n2C | 5% | i | -34% | 29% | i | -13%
O=C(CC(=O)c1cc(Cl)ccc1O)c1ccccc1 | ? | ? | ? | 21µM* | ? | 11µM*
SMILES | SW480 rerep | KB-3-1 tox | RORgamma inh | MCF10A rerep | KB-V1 MDR tox | Gal4-VP16 FLuc
COc1ccc(-c2cc(C(=O)Nc3cc(S(=O)(=O)N4CCOCC4)ccc3N3CCOCC3)c3ccccc3n2)cc1 | -46% | i | -1% | 2.3µM* | i | 4%
Cc1ccc(C)c(CNC(=O)CN2C(=O)CSc3ccc(S(=O)(=O)N(C)C)cc32)c1 | . | i | . | . | i | .
O=C1C(=O)c2ccccc2C(O)=C1CC=C(Cl)Cl | 3% | 15µM* | . | -1% | 3.7µM* | .
Cc1ccc2[nH]c3c(c2c1)CN(C(=O)CN1CCCc2ccccc21)CC3 | ? | i | 21%[10 µM] | 23µM* | i | 6%
CCc1cc(-c2n[nH]c(=S)n2-c2cccc(C)c2)cs1 | -3% | i | 0.32µM* | 7% | i | 0.56µM*
COc1ccc(CNC(=O)c2sc3nc4n(c(=O)c3c2C)CCCCC4)cc1 | . | i | . | . | i | .
O=[N+]([O-])c1cccnc1N/N=C/c1ccccc1O | 0.82µM* | 1.8µM* | -26% | -4% | ? | -4%
Cc1ccc(NC(=S)NCCO)c(C)c1 | 0% | i | -43% | 1% | i | 4%
CC(=O)NC(=S)Nc1ccccc1C(=O)NC1CCCCC1 | -3% | i | -3% | 6% | i | 4%
CC(C)(C)Cc1c(-c2ccc(C#N)cc2)nc2c(Cl)cc(C(F)(F)F)cn12 | . | ? | . | . | i | .
COCCn1c(C)cc(C(=O)CSc2nc3ccccc3s2)c1C | ? | i | 14µM* | 30% | ? | 5µM*
COc1ccccc1-c1noc(CCCC(=O)Nc2cc(C)ccc2C)n1 | . | i | . | . | i | .
Cc1ccccc1CSc1ncc(Cl)c(C(=O)Nc2nc3ccc(F)cc3s2)n1 | . | i | . | . | i | .
COc1ccc(-n2c(N)c(C(=O)NCc3ccco3)c3nc4ccccc4nc32)cc1OC | 18µM* | i | 7% | 16µM* | i | -9%
